High-throughput results deposited in PubChem by several laboratories.
TPT1 inh: inhibitors of Candida albicans tRNA 2'-phosphotransferase TPT1. recombinant caTPT1, FP RNA substrate dephosphorylation. inhibition, % at 5 µM. 300,000 tested, 0.81% active. AID 1962;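 active = inhibition above the mean of all tested compounds plus 3 SD, set per screening campaign, cut at about 24% in these data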;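 note: plate controls were DMSO alone for no effect and ferristatin control at 100 nM for full effect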
Platelet DG rel: modulates dense granule release in human platelets | human platelet-rich plasma, SFLLRN dense granule ATP release, luminescence | inhibition, %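 (compounds screened at 7.5 µM in platelet-rich plasma)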 | 300,000 tested, 0.22% active;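 active = mean replicate score, as percent of positive control, at or above 50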
WT yeast gro inh: growth inhibition of WT yeast, mitochondrial fusion screen | inhibition, % at 10 µM | 190,000 tested, 2.1% active | AID 1362 | mitochondrial fusion phenotypic screen, WT strain; in the data active = inhibition above about 58%; tested in S. cerevisiae
Rtt109 Vps75: blocks Candida albicans Rtt109/Vps75 acetyltransferase activity; purified Rtt109/Vps75, ThioGlo CoA-SH fluorescence, 4 h; AID 540336; inhibition, % at 34.9 µM; 330,000 tested, 0.16% active;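 active = inhibition of at least 50% in every replicate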
SKKanGAS inh: SKKanGAS growth inhibition. S. pyogenes SKKanGAS, kanamycin growth, BacTiter-Glo, 6 h. inhibition, % at 7.5 µM. 300,000 tested, 1.3% active. AID 1662;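 active = mean replicate score, as percent of positive control median, at least 50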;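 note: strain carries kanamycin resistance gene driven by streptokinase promoter and grows in 40 µg/ml kanamycin; loss of luminescence reflects streptokinase promoter inhibition or plain growth inhibition; 0% = median of DMSO wells and 100% = positive control at its reference dose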
PHOSPHO1 block: PHOSPHO1 (human) inhibition; recombinant PHOSPHO1, absorbance phosphatase assay; Q8TCT1; 290,000 tested, 1.1% active; inhibition, % at 13.3 µM; in the data active = inhibition above about 60%
Target sequence (Q8TCT1 whole entry, looked up): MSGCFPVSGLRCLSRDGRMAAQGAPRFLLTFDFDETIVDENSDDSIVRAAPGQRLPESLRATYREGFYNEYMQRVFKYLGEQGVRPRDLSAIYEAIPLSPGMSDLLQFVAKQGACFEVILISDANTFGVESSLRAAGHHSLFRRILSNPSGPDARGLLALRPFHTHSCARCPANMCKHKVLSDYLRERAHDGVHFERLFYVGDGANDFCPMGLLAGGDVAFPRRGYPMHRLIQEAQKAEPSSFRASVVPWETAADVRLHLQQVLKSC
* hit, by the source's call; u = inconclusive; x = no result shown. Rows were chosen to be rich in hits. Some 3.9% of all compounds tested hit in one or more screens of this group.

SMILES	TPT1 inh	Platelet DG rel	WT yeast gro inh	Rtt109 Vps75	SKKanGAS inh	PHOSPHO1 block
CC(=O)Nc1ccc(NC(=O)C(C)OC(=O)C23CC4CC(CC(Cl)(C4)C2)C3)cc1 (stereo not drawn)	x	x	x	1	x	x
CC(=O)OCCCNc1cc(Sc2nc3ccccc3s2)c2nonc2c1[N+](=O)[O-]	0	-1	97*	2	91*	25
COc1ccccc1NC(=O)Cc1csc(NC(=S)Nc2ccc(C)cc2)n1	-2	1	7	-2	58*	10
O=C(c1ccc(Cl)cc1)N1CCC(O)(CSc2ccc(Cl)cc2Cl)CC1	-4	-16	71*	11	19	-38
COC(=O)C1=C(C(=O)OC)SC2(S1)C(C(=O)OC)=C(C(=O)OC)SC1=C2c2cc(C)ccc2NC1(C)C	1	1	32	4	5	98*
O=C(NNc1nc2ccc(Cl)cc2s1)c1cc(-c2cccs2)nc2ccccc12	1	28	66	-2	88*	-11
C/C(=N/NC(=O)CNC(=O)C1COc2ccccc2O1)c1ccc([N+](=O)[O-])cc1 (stereo not drawn)	-2	4	x	-5	8	16
Cc1ccc(OCC(=O)N2CCN(c3nnc(-c4ccc(C)cc4)c4ccccc34)CC2)cc1	-5	-3	79*	-5	39	20
CN1CCN(C2=Cc3ccccc3Sc3cc(F)c(F)cc32)CC1	-1	-3	95	5	12	-6
CCCC[C@@H]1CNC(=S)N1CCc1cccc2ccccc12	-1	-1	75*	-4	16	-8
CCN(CC(=O)Nc1ccc(OC)cc1)C(=O)c1ccc(N2CCCC2=O)cc1	x	x	x	1	x	x
CC(C)(C)c1ccc(NC(=O)c2ccc(=O)[nH]n2)cc1	0	-2	x	0	2	7
CCc1ccccc1OCC(=O)NCC1COc2ccccc2O1 (stereo not drawn)	x	x	x	-7	x	x
CCN(CC)C1CC(=O)N(c2cccc(Cl)c2)C1=O (stereo not drawn)	0	-2	x	5	-2	3
CC(C)(O)c1cc2ccc(C#CCCN3C(=O)c4ccccc4C3=O)cc2c(=O)o1	x	x	x	10	x	x
N#CC1=C2SCN(c3ccccc3)CN2C(=O)CC1c1c(Cl)cccc1Cl (stereo not drawn)	2	-4	3	u	4	92*
COCc1cc(C)nc(SCC[N+](C)(C)CC(=O)c2ccc(Br)cc2)c1C#N	-2	51*	4	3	3	-8
Cc1c(Cl)cccc1NC(=O)CCN1C(=O)NC(C)(C)C1=O	x	x	x	9	x	x
Oc1c(C(c2ccccc2)N2CCOCC2)ccc2ccccc12 (stereo not drawn)	x	x	x	-1	x	x
COCCN(C(=O)COC(=O)/C=C/c1cccc(OC)c1)c1c(N)n(CC(C)C)c(=O)[nH]c1=O	x	x	x	-1	x	x
CCCCn1c(/C=C/c2ccco2)nc2ccccc21	23	8	35	-1	5	-19
Cn1c(C2CCCN2C(=O)OC(C)(C)C)n[nH]c1=S (stereo not drawn)	-6	2	3	-12	-2	97*
CCOc1ccc(NC(=O)CN(C)C(=O)c2n[nH]c(=O)c3ccccc23)cc1OCC	x	x	x	0	x	x
CC1CC(C)CN(C(=O)c2cccc(S(=O)(=O)NCc3ccccc3)c2)C1 (stereo not drawn)	x	x	x	-1	x	x
Cc1ccccc1OCCC(=O)OCC(=O)NC1CCS(=O)(=O)C1 (stereo not drawn)	-3	0	x	-11	-8	x
SMILES	TPT1 inh	Platelet DG rel	WT yeast gro inh	Rtt109 Vps75	SKKanGAS inh	PHOSPHO1 block
COc1ccc(C2CC(c3ccccc3)=NN2c2ccc(Cl)c(C(=O)O)c2)cc1 (stereo not drawn)	0	2	11	-300	25	-11
CCCCc1ccc(NC(=S)N2CCCC(C)C2)cc1 (stereo not drawn)	-5	-8	75*	-3	-12	10
NC(=O)c1ccc(N2CCNC(=O)C2)c([N+](=O)[O-])c1	-2	-15	x	-1	-2	13
Cc1ccc2c(c1)c(=O)c1c3n2CCN(C(=O)CCl)C3CC1 (stereo not drawn)	-21	3	5	2	-2	80*
N#C/C(=C\c1ccc(-c2ccc(F)cc2)o1)C(=O)Nc1nc(-c2cccs2)cs1	-2	0	2	1	8	7
O=C(/C(=C/O)N=Nc1ccccc1)c1ccc(Cl)cc1	0	11	68*	2	-3	24
CC1CCCN(C(=S)SCC(=O)c2cc(Br)cc(Br)c2O)C1 (stereo not drawn)	6	0	12	-13	56*	-5
O=S(=O)(N[C@H](CO)Cc1ccccc1)c1ccc(Br)cc1F	x	x	x	7	x	x
O=C(N/N=C/c1cc(O)ccc1Br)c1cccnc1	1	2	x	-2	111*	24
CCOC(=O)c1sc2nc(CSc3ccccc3)nc(N3CCCN(C)CC3)c2c1C	3	-1	93*	u	-8	20
CN(C)c1cccc(NC2=CC(=[N+]3CCOCC3)CC(C)(C)C2)c1	-6	-1	10	-2	5	91*
O=C(NNC(=S)Nc1ccccc1)c1cccc(Br)c1	0	-2	-8	x	7	89*
Cc1ccccc1NC(=S)NC(C)CCc1ccccc1 (stereo not drawn)	1	-1	68*	9	0	1
CC(C)c1ccc(OC(=O)c2ccc3c(=O)n4c(nc3c2)CCC4)cc1	3	-1	x	3	80*	x
N=c1c2c(n(Cc3ccccc3)c3c1CCC3)CCC2	-3	1	71*	20	4	-5
COc1ccc(S(=O)(=O)Nc2ccccc2C(=O)Nc2nc(-c3ccc(F)cc3)cs2)cc1OC	0	3	59*	-4	36	4
CCCC12CN3CCN(CC(C3)/C1=N\NC(=O)c1ccccc1N)C2	-1	-14	1	-2	0	0
c1ccc(N2N=C(c3cccs3)CC2c2ccco2)cc1 (stereo not drawn)	3	-1	29	-114	65*	25
CCc1sc(C(=O)N2CCN(C(=O)c3ccccc3)CC2)cc1C	x	x	x	-2	x	x
Cc1ccc(-n2c(-c3nn(C)c(C)c3Cl)n[nH]c2=S)cc1	-4	1	-15	8	-5	95*
CC(=O)c1c(OC(=O)c2ccccc2)ccnc1C(F)(F)F	x	x	x	-6	x	x
C[C@@H](NC(=O)[C@@H]1Cc2ccccc2CN1)C(=O)NCC1CCCO1 (stereo partly drawn)	1	-12	x	37	-4	17
Cc1cc(C(=O)NCCc2ccc(S(N)(=O)=O)cc2)c(C)o1	-1	5	x	24	3	28
COc1ccc(N(C)S(=O)(=O)c2ccc(C)cc2)c([N+](=O)[O-])c1	0	9	-9	8	-3	6
O=C(CSCC(=O)N1CCCCC1)Nc1nc(-c2ccccc2)c(-c2ccccc2)s1	-5	x	60*	-1	x	4
